{
  "source": "PubChem BioAssay AID720704",
  "about": "(The Scripps Research Institute Molecular Screening Center, 2013)",
  "note": "In all, about 370,000 compounds went through this assay and about 660 (0.18%) were called active. Shown is part of a subset that was picked to be rich in actives. A number with no mark means an inactive call. Rule as the data show it: active = inhibition above about 11%; inactive = the rest.",
  "data": [
    {"target": "1-phosphatidylinositol 4,5-bisphosphate phosphodiesterase beta-3 (Homo sapiens) (UniProt Q01970)", "sequence (Q01970 whole entry, looked up)": "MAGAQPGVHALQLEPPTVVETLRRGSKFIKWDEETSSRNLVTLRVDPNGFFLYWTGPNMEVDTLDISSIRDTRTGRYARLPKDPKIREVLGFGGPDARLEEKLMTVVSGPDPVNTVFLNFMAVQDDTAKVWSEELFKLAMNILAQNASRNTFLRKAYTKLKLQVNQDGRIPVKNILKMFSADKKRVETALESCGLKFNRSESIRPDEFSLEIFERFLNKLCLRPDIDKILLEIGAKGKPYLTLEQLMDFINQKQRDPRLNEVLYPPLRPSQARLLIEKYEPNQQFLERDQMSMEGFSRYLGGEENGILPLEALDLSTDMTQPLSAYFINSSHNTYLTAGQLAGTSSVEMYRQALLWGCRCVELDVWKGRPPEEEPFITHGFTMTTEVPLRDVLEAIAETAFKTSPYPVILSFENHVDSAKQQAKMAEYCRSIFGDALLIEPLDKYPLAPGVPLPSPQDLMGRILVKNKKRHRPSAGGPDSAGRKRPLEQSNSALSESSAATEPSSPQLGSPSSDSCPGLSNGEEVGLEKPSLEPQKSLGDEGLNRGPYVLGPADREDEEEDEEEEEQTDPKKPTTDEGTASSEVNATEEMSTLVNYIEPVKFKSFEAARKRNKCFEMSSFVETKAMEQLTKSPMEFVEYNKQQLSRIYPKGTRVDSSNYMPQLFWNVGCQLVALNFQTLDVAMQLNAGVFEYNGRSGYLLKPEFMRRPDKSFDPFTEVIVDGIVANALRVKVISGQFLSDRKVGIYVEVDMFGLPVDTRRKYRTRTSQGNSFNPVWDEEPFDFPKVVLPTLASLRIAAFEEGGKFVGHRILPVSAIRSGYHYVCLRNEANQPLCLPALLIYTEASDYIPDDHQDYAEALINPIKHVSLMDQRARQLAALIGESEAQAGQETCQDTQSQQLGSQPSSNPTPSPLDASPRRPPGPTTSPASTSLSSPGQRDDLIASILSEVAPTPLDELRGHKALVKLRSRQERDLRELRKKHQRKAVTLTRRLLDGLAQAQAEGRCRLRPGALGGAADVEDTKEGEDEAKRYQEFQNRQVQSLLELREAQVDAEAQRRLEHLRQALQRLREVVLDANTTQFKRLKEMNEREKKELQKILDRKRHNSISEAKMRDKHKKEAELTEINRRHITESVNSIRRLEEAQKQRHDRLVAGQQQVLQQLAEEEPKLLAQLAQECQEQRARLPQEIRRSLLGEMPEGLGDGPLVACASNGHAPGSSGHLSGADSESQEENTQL", "test": "phospholipase C beta3 enzyme inhibition – biochemical, fluorescence, primary screen (AID 720704);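 also: 0% = median of compound wells on plate and 100% = full blocker control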", "conditions": "Purified PLC-beta3, fluorogenic substrate, at 12.2 µM, active compounds read high", "values": [
      {"smiles": "CCC1CCCCN1C(=O)CSc1nc2c(c(=O)n(C)c(=O)n2C)n1C", "note": "(stereo unspecified)", "inhibition": "-1.77%"},
      {"smiles": "COC(=O)c1ccccc1-n1cc(COC(=O)NCCc2ccccc2)nn1", "inhibition": "-1.19%"},
      {"smiles": "O=C(NC1CCCCN(Cc2ccc(Cl)cc2)C1=O)c1ccc(Br)cc1", "note": "(stereo unspecified)", "inhibition": "-4.01%"},
      {"smiles": "CC(C)c1ccc(Nc2nnc(SCC(=O)c3nnc(-c4ccccc4)o3)s2)cc1", "inhibition": "-19.6%"},
      {"smiles": "Cc1cc(NC(=O)COc2ccccc2C#N)no1", "inhibition": "-4.84%"},
      {"smiles": "Cc1cc(NC(=O)c2ccc(F)cc2)ccc1NC(=O)c1ccco1", "inhibition": "12.6% (active)"},
      {"smiles": "Cc1cc(C(=O)OC(C)C(=O)Nc2cccc(S(=O)(=O)N3CCOCC3)c2)c(C)o1", "note": "(stereo unspecified)", "inhibition": "2.02%"},
      {"smiles": "O=C(c1cc2sccc2n1Cc1ccc(F)cc1)N1CCc2ccccc21", "inhibition": "-17.1%"},
      {"smiles": "COc1cccc(NC(=O)C(Sc2nc3ccccc3c(=O)n2CC(C)C)c2ccccc2)c1", "note": "(stereo unspecified)", "inhibition": "0.44%"},
      {"smiles": "O=c1/c(=C/c2ccc(CNS(=O)(=O)c3ccccc3)o2)sc2n1CCN=2", "inhibition": "-17.6%"},
      {"smiles": "CCCOc1cccc(C(=O)Nc2ccccc2C(=O)N2CCN(C)CC2)c1", "inhibition": "-3.82%"},
      {"smiles": "Cc1cc(Cl)ccc1OCCCC(=O)Nc1cccc(-n2cnnn2)c1", "inhibition": "-7.06%"},
      {"smiles": "Cc1cc(NC(=O)COn2nnc3ccccc32)no1", "inhibition": "10.7% (active)"},
      {"smiles": "CCOc1ccc2nc(Cl)c(C3CC(c4ccccc4)=NN3C(=O)c3cccs3)cc2c1", "note": "(stereo unspecified)", "inhibition": "-0.32%"},
      {"smiles": "CCCOc1cccc(C(=O)NCCCNC(=O)c2cccnc2)c1", "inhibition": "-4.69%"},
      {"smiles": "O=C(NCCCN1CCCC1=O)c1cccc(S(=O)(=O)NCc2ccccc2)c1", "inhibition": "-4.88%"},
      {"smiles": "CCCC1CCC(=NNC(=S)NCCc2ccccc2)CC1", "note": "(stereo unspecified)", "inhibition": "-1.2%"},
      {"smiles": "CN(C(=O)c1cccc(NC(=O)Cc2ccc([N+](=O)[O-])cc2)c1)C1CCC1", "inhibition": "1.28%"},
      {"smiles": "C=CCN1[C@H](CC(C)C)COc2cccc(N3CCCC3)c2S1(=O)=O", "inhibition": "-10.8%"},
      {"smiles": "CC(=O)C1=C(O)C(=O)N(c2cccnc2)C1c1ccc([N+](=O)[O-])cc1", "note": "(stereo unspecified)", "inhibition": "4.27%"},
      {"smiles": "COC(=O)C1CC2=C(CC(C)(C)CC2=O)N(c2ccccc2)C1=O", "note": "(stereo unspecified)", "inhibition": "-3.14%"},
      {"smiles": "O=C(Nc1cccc2ccccc12)c1[nH]c(-c2ccccc2)c2c1C(=O)N(C1CC1)C2=O", "inhibition": "-1.92%"},
      {"smiles": "CO[C@@H]1CN(C)C(=O)c2cc(NC(=O)Nc3cc(F)ccc3F)ccc2OC[C@H](C)N(C(=O)c2ccccn2)C[C@@H]1C", "inhibition": "-2.49%"},
      {"smiles": "Oc1c(CN2CCCC2)cc(COCc2ccccc2)c2cccnc12", "inhibition": "16.5% (active)"},
      {"smiles": "CC(=O)O[C@]1(C(C)=O)CC[C@H]2[C@@H]3C=C(C)C4=CC(=O)CC[C@]4(C)[C@H]3CC[C@@]21C", "inhibition": "-0.43%"},
      {"smiles": "Nc1ccn(CC(=O)N2CCN(c3ccccn3)CC2)c(=O)n1", "inhibition": "-1.87%"},
      {"smiles": "O=C(CSc1nc2ccccc2o1)N1c2ccccc2Sc2ccc(Cl)cc21", "inhibition": "-0.49%"},
      {"smiles": "CCOc1c(Br)cc(/C=C2\\C(=O)N(CCC#N)N=C2C)cc1OC", "inhibition": "13.5% (active)"},
      {"smiles": "Cc1ccc(C2CC(c3cccc(NS(C)(=O)=O)c3)=NN2S(C)(=O)=O)cc1", "note": "(stereo unspecified)", "inhibition": "0.24%"},
      {"smiles": "CC1=C(C)C(=O)OC(C(C)C2CCC3C4CC=C5CC(OC6OC(COC7OC(CO)C(O)C(O)C7O)C(O)C(O)C6O)CC(O)C5(C)C4CCC23C)C1", "note": "(stereo unspecified)", "inhibition": "4.96%"},
      {"smiles": "COc1cc(OC)c(C(=O)N2CCCC2)cc1OC", "inhibition": "-8.68%"},
      {"smiles": "O=C(NC1CC1)C1CCCN(C(=O)NC2CCCCC2)C1", "note": "(stereo unspecified)", "inhibition": "-7.45%"},
      {"smiles": "CCC(=O)c1ccc(N2CCN(C(=O)c3cc([N+](=O)[O-])ccc3F)CC2)c(F)c1", "inhibition": "-2.14%"},
      {"smiles": "CSCCC(NC(=O)COc1ccccc1)C(=O)N1CCN(c2cccc(C(F)(F)F)c2)CC1", "note": "(stereo unspecified)", "inhibition": "-10.1%"},
      {"smiles": "CCC[C@H]1CCCC/C=C\\CCCC(=O)OCCN1C(=O)OC(C)(C)C", "inhibition": "13.5% (active)"},
      {"smiles": "C=CCn1c(SCc2ccc(Cl)c(Cl)c2)nnc1C(CO)NC(=O)c1ccc(OC)cc1", "note": "(stereo unspecified)", "inhibition": "4.74%"},
      {"smiles": "Oc1oc(-c2ccccc2Br)nc1/C=N/c1ccccn1", "inhibition": "-19.8%"},
      {"smiles": "O=C(C1CCCO1)N1CCN(C(=S)NC2CC2)CC1", "note": "(stereo unspecified)", "inhibition": "-1.16%"},
      {"smiles": "Nn1c(SCC(=O)N2c3ccccc3Sc3ccccc32)nnc1-c1n[nH]c2c1CCC2", "inhibition": "-2.4%"},
      {"smiles": "CC(=O)C1=C(O)C(=O)N(c2ccc(Br)cc2)C1c1ccc([N+](=O)[O-])cc1", "note": "(stereo unspecified)", "inhibition": "-6.85%"},
      {"smiles": "CCc1cc(C(=O)c2ccc(OC)cc2)c(NC(=O)CN2CCN(C)CC2)s1", "inhibition": "-17.3%"},
      {"smiles": "Cc1cccc(C)c1NC(=O)C1CCCN1C(=O)OC(C)(C)C", "note": "(stereo unspecified)", "inhibition": "0.37%"},
      {"smiles": "COC(=O)CN1C(=O)C(O)=C(C(C)=O)C1c1ccc([N+](=O)[O-])cc1", "note": "(stereo unspecified)", "inhibition": "13.8% (active)"},
      {"smiles": "CC(=O)c1c(C)[nH]c(C(=O)N2CCN(S(=O)(=O)c3ccc(F)c(F)c3)CC2)c1C", "inhibition": "-2.62%"},
      {"smiles": "COc1ccc(C(=O)NC2CC2)cc1OC1CCN(Cc2ccc(SC)cc2)CC1", "inhibition": "-5.08%"},
      {"smiles": "O=C(CSc1nc2ccccc2o1)N1CCN(c2ccc(Cl)cc2)CC1", "inhibition": "-0.03%"},
      {"smiles": "CN(C(=O)c1cccc(NC(=O)Cc2cccc([N+](=O)[O-])c2)c1)C1CCCCC1", "inhibition": "11.2% (active)"},
      {"smiles": "CN1C(CC(=O)Nc2ccc(Br)cc2)c2ccccc2CC1(C)C", "note": "(stereo unspecified)", "inhibition": "-1.47%"},
      {"smiles": "Cc1ccc2nsnc2c1S(=O)(=O)N1CCCC1C(=O)O", "note": "(stereo unspecified)", "inhibition": "5.41%"},
      {"smiles": "COc1ccccc1Nc1nc(N)nc(CSC(=S)N2CCOCC2)n1", "inhibition": "-5.33%"},
      {"smiles": "O=c1ccc2c(-c3ccccc3S(=O)(=O)O)c3ccc(O)c(O)c3oc-2c1O", "inhibition": "11.7% (active)"},
      {"smiles": "CCOC(=O)C1C(c2ccc(OC)c(OC)c2)c2c([nH][nH]c2=O)CC1(C)O", "note": "(stereo unspecified)", "inhibition": "-7.78%"},
      {"smiles": "COc1ccc(CC(NC(C)=O)C(=O)NC2CCN(C(=O)c3ccc(OC)c(OC)c3)CC2)cc1OC", "note": "(stereo unspecified)", "inhibition": "2.51%"},
      {"smiles": "COCCNc1ccc(-c2n[nH]c(=O)c3ccccc23)cc1[N+](=O)[O-]", "inhibition": "-3.71%"},
      {"smiles": "CC1(C)CN(CCc2ccccc2)C(=O)[C@H]1CC(=O)Nc1ccc(Br)cc1", "inhibition": "1.65%"},
      {"smiles": "CCSc1sc(CC)cc1C=O", "inhibition": "-0.46%"},
      {"smiles": "O=C(Nc1c(C(=O)N2CCCCC2)cnn1-c1ccccc1)c1ccco1", "inhibition": "2.51%"},
      {"smiles": "Cc1cccc(C(=O)Nc2ccccc2C(=O)NCc2cccnc2)c1", "inhibition": "2.86%"},
      {"smiles": "O=C(CSc1ncn[nH]1)Nc1nc2c(F)c(F)c(F)cc2s1", "inhibition": "-3.83%"},
      {"smiles": "CC(N=Cc1nc(-c2ccccc2)oc1O)c1ccccc1", "note": "(stereo unspecified)", "inhibition": "15.1% (active)"},
      {"smiles": "Nc1cc(N2CCCCCC2)c2nonc2c1[N+](=O)[O-]", "inhibition": "-10.7%"}
    ]}
  ]
}
